Reference: PubChem BioAssay (NCI)
Where “and” joins values, the source holds several entries; their conditions need not be identical. Identical values can stand only once. Compounds without any hit were thinned out: in the full panel of roughly 83,000, 20% have a hit.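 Assay: single dose, 48 h. Readout: percent growth (0 = no net growth; negative = cell death). Active: <10.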 Unmarked numbers belong to inactive results. Calls of active or inactive are those of the source.

Experiments:
Assay in all cases: NCI-60 one-dose screen, 48 h (100 = growth as untreated, 0 = no growth, -100 = all killed)
T-47D breast = conditions: 10 µM unless noted
BT-549 breast = conditions: 10 µM unless noted
MDA-MB-435 melanoma = conditions: 10 µM unless noted
SW-620 colon = conditions: 10 µM unless noted
MCF7 breast = system: MCF7 breast
HCT-116 colon = conditions: 10 µM unless noted
HCC-2998 colon = conditions: 10 µM unless noted
KM12 colon = conditions: 10 µM unless noted

SMILES | growth (T-47D breast) | growth (BT-549 breast) | growth (MDA-MB-435 melanoma) | growth (SW-620 colon) | growth (MCF7 breast; 10 µM unless noted) | growth (HCT-116 colon) | growth (HCC-2998 colon) | growth (KM12 colon) | growth (MCF7 breast; 10 µM) | growth (MCF7 breast; 100 µM)
CCOC(=O)/C(O)=C(\C=N\C(=S)Nc1ccc(Cl)c(Cl)c1)C(=O)OCC | 58.3% | 100% | 87.1% | 104% | 81% | 101% | 87.9% | 100% | – | –
C=CC(C)(C)n1cc(C2=C(O)C(=O)C(c3cn(C(C)(C)C=C)c4ccccc34)=C(O)C2=O)c2ccccc21 | 85.9% | 96.3% | 103% | 105% | – | 97.4% | – | 99.9% | 96.1% | -81.2% (active) and -91.7% (active)
c1ccc(-c2ccc3ccccc3c2)cc1 | 81.4% | 98.8% | 103% | 90.5% | 82.2% | 95.9% | 107% | 92.9% | – | –
COc1ccc2c(c1)Nc1ccccc1S2 | 95.7% | 89.1% | 112% | 106% | 98.6% | 105% | 108% | 110% | – | –
O=C(c1ccc(Cl)cc1)N1CCCCC1 | 91.5% | 105% | 101% | 99.8% | 92.9% | 99.9% | 107% | 106% | – | –
CCCCCCCCCCCCCCCCCCSC(=N)N | 90% | 104% | 84.7% | 46.3% | 51.7% | 66.6% | 45.2% | 64.5% | – | –
C=CCc1cc(OC)c(O)c(OC)c1 | 83.7% | 106% | 108% | 114% | 96.9% | 92.6% | 102% | 104% | – | –
CC(C)NC(=O)OCc1c(COC(=O)NC(C)C)c(-c2ccc(Cl)cc2)n2c1CCC2 | 36.3% | 27% | 66.7% | 46.6% | 41.2% | 49.9% | 87% | 100% | – | –
O=S(=O)(O)c1ccc(O)c(C2CCCCC2)c1 | 89.1% | 98.2% | 102% | 108% | 91.8% | 92.7% | 113% | 105% | – | –
Cc1ccnc(Nc2nc3ccccc3[nH]2)n1 | 86.5% | 112% | 107% | 99.3% | 98.8% | 103% | 112% | 118% | – | –
O=C(O)c1cc(I)ccc1O | 112% | 85.9% | 100% | 116% | 95.7% | 111% | 95.1% | 108% | – | –
CCCc1cccc(CCC)c1NC(=O)Nc1cc(Cl)cc(Cl)c1 | 82.3% | 86.6% | 104% | 123% | 99.1% | 91.2% | 116% | 101% | – | –
OC(CCN1CCCCC1)(c1ccccc1)c1ccccc1 | 103% | 107% | 98.9% | 107% | 97.9% | 102% | 99.1% | 113% | – | –
CCN(CC)CCCC(C)NC(=S)N/N=C(\C)c1ccccn1 (stereo not drawn) | 56.7% | 65.5% | 54.8% | 47.5% | 25.7% | 23.9% | 56.8% | 36.4% | – | –
CCCCCC#CC(=O)O | 85.2% | 64.1% | 107% | 104% | 95.4% | 112% | 113% | 121% | – | –
Cc1ccc(O)c(N)c1 | 92.8% | 95.2% | 112% | 121% | 99.9% | 111% | 110% | 110% | – | –
Cc1cc(C(=O)NN)c(C#N)c(=O)[nH]1 | 96.3% | 109% | 119% | 102% | 93% | 100% | 112% | 122% | – | –
Nc1nc(N)nc(N2CCCCC2)n1 | 101% | 106% | 115% | 106% | 104% | 106% | 106% | 101% | – | –

SMILES | growth (T-47D breast) | growth (BT-549 breast) | growth (MDA-MB-435 melanoma) | growth (SW-620 colon) | growth (MCF7 breast; 10 µM unless noted) | growth (HCT-116 colon) | growth (HCC-2998 colon) | growth (KM12 colon) | growth (MCF7 breast; 10 µM) | growth (MCF7 breast; 100 µM)
c1ccc2c(NCCCN3CCN(CCCNc4c5ccccc5nc5ccccc45)CC3)c3ccccc3nc2c1 | -7.72% [100 µM] (active) | -61.4% [100 µM] (active) | -88.4% [100 µM] (active) | -22.7% [100 µM] (active) | -56.5% [100 µM] (active) | -49.6% [100 µM] (active) | -76.6% [100 µM] (active) | -14.9% [100 µM] (active) | – | –
C1CCc2onc(-c3noc4c3CCCCC4)c2CC1 | 101% | 108% | 110% | 124% | 95.5% | 105% | 109% | 107% | – | –
C1=NCCc2ccccc21 | 86% | 106% | 111% | 98.5% | 90.3% | 89.7% | 112% | 110% | – | –
Cc1onc(-c2c(F)cccc2Cl)c1-c1ncc(-c2ccc(Br)cc2)o1 | 29.6% | 40.7% | 40.8% | 35.6% | 20.9% | 17.8% | 58.6% | 36.4% | – | –
CN1CCN(C(=S)S)CC1 | 93% | 108% | 109% | 114% | 99.3% | 107% | 107% | 107% | – | –
Cc1cc(C)cc(OCC(=O)O)c1 | 96.6% | 97.9% | 104% | 109% | 97.7% | 96.9% | 102% | 110% | – | –
CCCCCCCCCCCCSC1=C(Cl)C(=O)C(OC)=C(OC)C1=O | 14.1% | 58.3% | 25.9% | 27.5% | 6.48% (active) | 16% | 4.65% (active) | 24.4% | – | –
O=S(Cc1ccccc1)/C(=C/NC(=S)Nc1cc(Cl)ccc1Cl)c1ccccc1 (stereo not drawn) | 104% | 96.5% | 108% | 107% | 96.9% | 109% | 103% | 100% | – | –
Nc1ccc(F)c(Cl)c1F | 102% | 88.8% | 109% | 104% | 102% | 94.9% | 100% | 108% | – | –
Oc1cc2ccccc2c(-c2c(O)c(O)cc3ccccc23)c1O | 25.7% | 5.13% (active) | 10.5% | 49.4% | 12.3% | 29% | 38.6% | 52.5% | – | –
O=c1n(CC2CO2)c(=O)n(CC2CO2)n1CC1CO1 (stereo not drawn) | 52.4% | 54.4% | 90.4% | 66.3% | 31% | 57.7% | 75.2% | 84.4% | – | –
CC(C)=CCC[C@@H](C)[C@H]1CC[C@@]2(C)C3=C(CC[C@]12C)[C@@]1(C)CC[C@H](O)C(C)(C)[C@@H]1CC3 | 92.8% | 109% | 101% | 99.9% | 97.3% | 108% | 101% | 109% | – | –
COCC(N)=O | 98.4% | 93.2% | 105% | 99.7% | 102% | 99% | 110% | 98.9% | – | –
COc1nc(Nc2cccc(C(F)(F)F)c2)nc(OC)n1 | 92.5% | 91% | 106% | 110% | 97.9% | 97% | 108% | 97.8% | – | –
COc1ccc(-c2csc(NC(=O)Nc3nc(-c4ccc(OC)cc4)cs3)n2)cc1 | 56.5% | 79.9% | 78.7% | 98.1% | 71.6% | 64.2% | 100% | 64.6% | – | –
Nc1cc(N)ncn1 | 112% | 101% | 102% | 104% | 99.7% | 99.1% | 99.6% | 101% | – | –
O=C(CCl)Nc1ccccc1SCc1cc(Cl)cc2c1OCOC2 | 55.9% | 71.9% | 24.1% | 87.1% | 55.6% | 78.9% | 99.1% | 96.8% | – | –
O=C1NC(=O)/C(=C\c2ccncc2)N1 | 101% | 99.5% | 96% | 99% | 94.9% | 89.6% | 133% | 86.9% | – | –
